According to PubChem BioAssay AID602340 (Broad Institute, 2012):
The whole screen tested about 330,000 compounds, of which about 2,600 (0.79%) were called active. Many of the other results were omitted from the sample, so actives are more common in it than they were. A number with no mark means an inactive call.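 Rule for the calls: active = mean ATP rescue above about 67%, or every replicate alone reaching that limit (limit read from the data, passing the limit was not always enough); inconclusive = no clear call, values can overlap the other calls; inactive = mean under the limit and some replicate under it.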

experiment: suppressors of statin myotoxicity in C2C12 myotubes, primary screen, cell-based, single point, plate reader (AID 602340); details: C2C12 myotubes + simvastatin, ATP luminescence, 48 h; at 7.49 µM; hits give high values; scaled: DMSO 0, geranylgeraniol control 100;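 note: myotubes were challenged with 10 µM simvastatin during compound exposure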

| Structure (SMILES) | rescue of ATP level |
| --- | --- |
| CCC(=O)Nc1ccc(C(=O)NNC(=O)c2ccc(Cl)cc2)cc1 | -2.53% |
| CC(C)OCCCNC(=O)CN1C(=O)/C(=C/c2ccccc2F)Oc2ccccc21 | -11.5% |
| CC(C)Cn1c(SCC(=O)Nc2ccc(Cl)cc2F)nc(O)cc1=O | 95.3% (active) |
| C[C@H]1CN([C@@H](C)CO)C(=O)Cc2cc(NC(=O)CCCN(C)C)ccc2O[C@@H]1CN(C)Cc1ccc(-c2ccccc2)cc1 | 17.6% |
| Cn1c(SCC(=O)Nc2ccc(Cl)cc2)nc(O)cc1=O | 21.6% |
| Fc1ccccc1OCCCCn1cncn1 | 109% (active) |
| Cc1ccccc1-n1c(SCC(=O)Nc2cccc3ccccc23)nc(O)cc1=O | 7.58% |
| CCCc1ccc(-c2csc(NC(=O)Cc3cccs3)n2)cc1 | 20.4% |
| CCN1CCN(CCCCOc2ccccc2F)CC1 | 12.7% |
| COc1cccc(S(=O)(=O)Nc2ccc3c(c2)C(=O)N(C)C[C@@H](OC)[C@H](C)CN(C(=O)Cc2cccnc2)[C@H](C)CO3)c1 | 7.32% |
| O=C(CCl)NNc1nc(-c2ccccc2)c2cc(Cl)ccc2n1 | 16.4% |
| COc1cccc(C(=O)Nc2ccc3c(c2)C(=O)N(C)[C@@H]2CC[C@H](CC(=O)NCC4CC4)O[C@@H]2CO3)c1 | 4.48% |
| CCc1ccc(CNC(=O)C2CCCN(c3nc4ccccc4o3)C2)cc1 (stereo unspecified) | 28.3% |
| C[C@H](NC(=O)C[C@@H]1CC[C@@H](NC(=O)Cc2ccccn2)[C@@H](CO)O1)c1ccccc1 | 1.25% |
| COc1cc(=O)[nH]c(=O)n1C(=O)Cc1ccccc1 | 89.8% (active) |
| O=C(NCc1ccco1)c1cc2sccc2n1Cc1ccc(F)cc1 | 160% (active) |
| N#Cc1ccc(Oc2ccc(C(F)(F)F)cc2NC(=O)c2ccc(F)cc2)cc1 | -5.87% |
| CO[C@@H]1CN(C)C(=O)c2ccc(NC(=O)C3CC3)cc2OC[C@@H](C)N(Cc2ccncc2)C[C@@H]1C | 6.35% |
| C[C@@H]1CN([C@@H](C)CO)C(=O)c2cc(C#CC(C)(C)O)cnc2O[C@@H]1CN(C)C(=O)C1CCOCC1 | 16.9% |
| COc1ccc(CN(C)C[C@H]2OCc3cn(nn3)CCCC(=O)N([C@@H](C)CO)C[C@@H]2C)cc1 | 11.6% |
| COc1ccc2[nH]c(=O)c(CN(CC3CCCO3)C(=O)Nc3ccccc3)cc2c1 (stereo unspecified) | -11.6% |
| O=C(NCCc1ccccc1)C1CC1 | 7.36% |
| CO[C@@H]1CN(C)C(=O)c2cc(NS(=O)(=O)CC(F)(F)F)ccc2OC[C@@H](C)N(Cc2ccccn2)C[C@H]1C | -12.7% |
| CCn1nnnc1SCC(=O)Nc1ccc(N(C)C)cc1 | -19% |
| C[C@@H]1CN([C@H](C)CO)C(=O)c2cc(NC(=O)Cc3cn(C)c4ccccc34)ccc2O[C@@H]1CN(C)S(=O)(=O)c1cccs1 | 34.2% |
| O=C(O)CC(Cn1cnnn1)c1ccccc1 (stereo unspecified) | 7.4% |

| Structure (SMILES) | rescue of ATP level |
| --- | --- |
| CNC[C@H]1Oc2cc(C#CCOC)ccc2S(=O)(=O)N([C@@H](C)CO)C[C@H]1C | -7.75% |
| C[C@H]1CN([C@@H](C)CO)C(=O)c2cccc(NC(=O)Nc3ccc(C(F)(F)F)cc3)c2O[C@H]1CN(C)C(=O)NC1CCCCC1 | -25.5% |
| CCN(CC)Cc1cc(C(C)=O)ccc1O | 16.6% |
| C[C@@H]1CCCCO[C@H](CN(C)C(=O)Nc2cccc3ccccc23)[C@H](C)CN([C@H](C)CO)C(=O)c2cc(NS(=O)(=O)c3cccs3)ccc2O1 | 28.4% |
| COc1ccc(C#Cc2cnc3c(c2)C(=O)N([C@H](C)CO)C[C@@H](C)[C@H](CN(C)C(=O)Nc2cccc(OC)c2)O3)cc1 | 114% (active) |
| C/C=C/c1ccc2c(c1)O[C@@H](CN(C)C(=O)c1ccncc1)[C@@H](C)CN([C@H](C)CO)S2(=O)=O | -3.45% |
| Cc1noc(C)c1NC(=O)N(C)C[C@@H]1Oc2ccc(NS(=O)(=O)c3ccc(F)cc3)cc2CC(=O)N([C@@H](C)CO)C[C@H]1C | -7.19% |
| Cc1noc(C)c1NC(=O)N(C)C[C@H]1Oc2c(NC(=O)c3nc4ccccc4s3)cccc2C(=O)N([C@@H](C)CO)C[C@@H]1C | -9.27% |
| Cc1ccnc(NC(=O)CCNS(=O)(=O)c2ccc(C)c(C)c2)c1 | 0.26% |
| COc1ccc(-c2cc(C(=O)n3cnc4ccccc43)c3ccccc3n2)cc1 | 87.1% (active) |
| C[C@H]1CN([C@@H](C)CO)C(=O)c2c(c3ccccc3n2C)-c2ccccc2CO[C@H]1CN(C)C(=O)Nc1ccc(F)cc1 | 19.1% |
| CCOC(=O)C1CCN(C(=O)Cn2cc(C#N)c3ccccc32)CC1 | 99.6% (active) |
| CC(C)(C)c1cc(C(=O)NCc2cccnc2)ccn1 | -8.85% |
| Cc1ccc(S(=O)(=O)N/N=C\c2cc3c(cc2[N+](=O)[O-])OCO3)cc1 | 2.88% |
| C[C@@H]1CN([C@@H](C)CO)C(=O)Cc2cc(NC(=O)CCN3CCOCC3)ccc2O[C@H]1CN(C)S(=O)(=O)c1ccccc1 | -6.12% |
| Cc1ccc(-n2nc3ccc(NC(=O)/C=C/c4ccco4)cc3n2)cc1C | 97.3% (active) |
| COc1ccccc1CNC(=O)C1CCN(c2nc3ccccc3o2)CC1 | 15.8% |
| COc1ccc(C2(c3ccc(OC)cc3)NC(=O)N(CC(=O)Nc3cc(C)on3)C2=O)cc1 | -1.37% |
| COc1ccccc1NC(=O)N1C[C@H]2[C@@H](c3ccccc31)[C@H](CO)N2Cc1ccc2c(c1)OCO2 | 46.6% |
| CCS(=O)(=O)Nc1ccc2c(c1)C(=O)N(C)[C@@H]1CC[C@@H](CC(=O)N3CCCCC3)O[C@H]1CO2 | -21.4% |
| O=S1(=O)CCN2C(=N1)SC1=C2CCN(Cc2ccccc2)C1 | 121% (active) |
| COc1ccc(S(=O)(=O)N2CC[C@H]3[C@@H](CO)N(C)c4ccc(C#Cc5ccccc5OC)cc4[C@H]32)cc1 | 36% |
| CO[C@H]1CN(C)C(=O)c2cc(NC(=O)C3CC3)ccc2OC[C@H](C)N(Cc2ccccc2)C[C@H]1C | 14.1% |
| Cc1ccc(S(=O)(=O)Nc2ccc3c(c2)CC(=O)N([C@H](C)CO)C[C@@H](C)[C@H](CN(C)Cc2ccc(C(F)(F)F)cc2)O3)cc1 | 110% (active) |
| O=C(O)C1CC=C(Cl)CC1C(=O)NCc1ccccc1 (stereo unspecified) | -8.07% |
